# Source: PubChem BioAssay
# VACV mCherry inh: inhibitors of vaccinia virus infection (mCherry reporter signal); Vaccinia virus mCherry reporter infection, fluorescence; Potency, µM (top dose mostly 36.5 µM), for inactives: at the top dose activity change, negative = inhibition, hits mostly inhibitors; actives 0.63% (n = 310,000); AID 720579; calls by dose curve; tested in A549 cells; further: potency means the concentration at half of the fitted maximal effect; nearly all actives have a fitted effect of over 35% in size
# HCMV antiviral: inhibitors of human cytomegalovirus; HFF cells, HCMV-luciferase reporter, 72 h; active compounds read low; AID 1259415; activity change, negative = inhibition, % at 57.5 µM; actives 4.5% (n = 410,000); in the data active means activity change below about -60%; inconclusive means no clear call, values can overlap the other calls; inactive means above about -39%
#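 Inhibition of viral replication was scored as loss of reporter luminescence in HFFs infected with HCMV-luciferase (MOI 1 PFU/cell) for 72 h; compounds tested at 2 doses, normalized to buffer and Salinomycin controls.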
# FMDV inh: foot and mouth disease virus antiviral activity | actives 1.2% (n = 410,000) | Potency, µM (doses to about 57.9 µM), for inactives: top-dose activity change, negative = inhibition, most hits filed as inhibitors | AID 1159524 | FMDV antiviral cell-based qHTS; calls by dose curve; tested in HEK293T cells; further: read-out not given here; potency means the concentration at half of the fitted maximal effect; nearly all actives have a fitted effect of over 45% in size
# Lassa entry inh: inhibitors of Lassa virus binding or cell entry; Lassa virus pseudotype entry inhibition, cell reporter; Potency, µM (top dose mostly 37.9 µM), without a hit: top-dose activity change, negative = inhibition, hits mostly inhibitors; actives 1.2% (n = 300,000); AID 540256; calls by dose curve; tested in HEK293 cells; further: potency means the concentration at half of the fitted maximal effect; nearly all actives have a fitted effect of over 50% in size
# Vaccinia Venus: inhibitors of vaccinia virus (Venus reporter). Vaccinia virus Venus reporter expression, fluorescence. Potency, µM (series often up to 36.5 µM), without a hit: at the top dose activity change, negative = inhibition, hits mostly inhibitors. actives 0.46% (n = 330,000); calls by dose curve; tested in A549 cells; further: potency means the concentration at half of the fitted maximal effect; nearly all actives have a fitted effect of over 30% in size
# MARV entry inh: blocks Marburg virus binding to or entry into cells. actives 1.8% (n = 300,000). Marburg virus pseudotyped entry inhibition, cell reporter. AID 540276. Potency, µM (highest dose often 37.8 µM), inactives show top-dose activity change, negative = inhibition, actives largely listed as inhibitors; calls by dose curve; tested in HEK293 cells; further: potency means the concentration at half of the fitted maximal effect
# Starred values were filed as active, the others as inactive; i = inactive; ? = inconclusive; . = no result shown; [ ] = remark or other dose. Most compounds without a hit are left out; they make up all but 6.5% or so of the library. On the % scale 0 is the no-effect control and ±100 the full control effect.
SMILES,VACV mCherry inh,HCMV antiviral,FMDV inh,Lassa entry inh,Vaccinia Venus,MARV entry inh
CCOC(=O)c1ccc(NC(=O)Cn2c(=O)cc(C)c3c(C)nn(-c4ccc(CC)cc4)c32)cc1,-23.1%,28.6,-2.2%,-1.7%[46.1 µM],?,.
CCCCCCCCCCCCCCCC[N+](C)(C)Cc1ccc(F)cc1,-24.0%,-89.3*,-8.6%,?,?,?
Nc1nccc(-c2cc(-c3ccc(Cl)cc3Cl)no2)n1,-18.9%,18.5,22.5%,?,-24.8%,14.1µM*
Cc1ccccc1NC(=O)CN1C(=O)NC2(CCCCCCC2)C1=O,-3.5%,-97.5*,-11.1%,4.2%,-23.2%,-0.3%
COc1cc(OC)c2nc(-c3cc4c(c(OC)c3)OCCN(Cc3cn(C)nc3C)C4)cc(C)c2c1,-15.5%,.,-11.6%,.,-3.6%,.
CCN(CC)c1nc(Nc2ccc(Cl)cc2)nc(OCC#N)n1,.,-67.7*,?,-3.8%,?,?
Cc1ccc(Cl)cc1NC(=O)c1cc2ccccc2cc1O,.,-99.6*,?,.,.,.
COc1ccc(CCNC(=O)CCc2cn(Cc3ccccc3Cl)c3ccccc23)c(OC)c1,-11.0%,-30.3,-2.7%,?,-12.3%,.
CN(C)CCNc1ccc(CO)c2sc3ccc(O)cc3c(=O)c12,?,-97.5*,-15.5%,1µM*,?,0.891µM*
COC(=O)c1c(SCC(=O)Nc2cccc(Cl)c2C)[nH]c2ccccc2c1=O,-11.2%,-3.3,-15.0%,2.2%[46.1 µM],1.8%,.
Cc1ccc(CNC(=O)c2ccc(CSCc3ccccc3C)o2)cc1,2.2%,6.7,-5.5%,?,-11.3%,.
CCCCn1c(SCC(=O)c2ccccc2)nc2sc3c(c2c1=O)CCCC3,-2.0%,13.5,-19.0%,?,8.8%,.
CC(C)(C)c1ccc(C(=O)NCCOc2ccccc2F)cc1,-11.9%,-69.5*,35.5µM*,?,-19.2%,?
COc1c(O)ccc(/C=N\NC(=O)c2ccc3c(c2)OCO3)c1[N+](=O)[O-],.,65.2,50.7%,.,.,.
Cc1cc(NC(=O)CCC(=O)N(c2ccccc2)C(C(=O)NC2CCCC2)c2ccc(F)cc2)no1 (stereo unspecified),i,-11.3,-2.1%,-9.5%,-5.8%,-1.7%[46.1 µM]
O=C(/C=C/c1ccc2c(c1)OCO2)NCc1ccco1,i,1.0,21.4%,10µM*,-18.6%,-1.5%
CC1CCCN(CCOCCSc2ccccc2)C1 (stereo unspecified),-23.1%,-39.5,-26.5%,?,-17.3%,?
COC(=O)C1=CN(CCCN2CCCC2=O)C=C(C(=O)OC)C1c1ccccc1C(F)(F)F,.,-65.0*,-20.3%,?,-13.4%,-6.6%
Cc1nn(-c2ccccc2)c(C)c1NC(=O)COc1ccc(Br)cc1Cl,-16.8%,?,22.4µM*,?,-7.2%,-57.5%
CCCN(CCC)C(=O)Cn1c(=O)n(-c2ccccc2)c(=O)c2c3c(sc21)CCCC3,-9.1%,-2.3,0.0%,?,-9.9%,7.1%[46.1 µM]
CCCCC(CC)Cn1c(Oc2ccccc2)nc2c1c(=O)n(C)c(=O)n2C (stereo unspecified),-11.5%,-1.3,-23.5%,-16.4%[46.1 µM],-13.5%,0.9%[46.1 µM]
Cc1ccc(N=C2NC(=O)/C(=C\c3ccsc3)S2)c(C)c1,-19.5%,-71.8*,4.4%,?,-28.1%,-23.1%
CC(=O)CCc1ccc2oc(C(=O)O)c(C)c2c1,.,10.9,-1.0%,22.9%,14.0%,10.3%
O=C1C(Cl)=C(NCc2cccnc2)C(=O)c2ccccc21,?,-28.0,?,?,28.2µM*,?
Cc1ccsc1/C=C/c1ccc2cccc(O)c2n1,.,105.5,0.0%,?,.,?
SMILES,VACV mCherry inh,HCMV antiviral,FMDV inh,Lassa entry inh,Vaccinia Venus,MARV entry inh
O=C1/C(=C/c2ccco2)SC(=S)N1CCC(=O)N1CCCCC1CCO (stereo unspecified),.,-91.8*,-0.1%,.,.,.
CCOc1cc(C2c3c(-c4cc(C)ccc4O)n[nH]c3C(=O)N2CCCOC(C)C)ccc1O (stereo unspecified),-5.3%[7.34 µM],-68.4*,-6.5%,?,-6.6%[7.34 µM],?
COC(=O)c1[nH]c2c(c1C)C(=O)CC(c1ccccc1)C2 (stereo unspecified),-9.3%,-68.7*,.,?,?,?
CCc1ccc(C2NC(=S)NC3=C2C(=O)CC(C)(C)C3)cc1 (stereo unspecified),-20.3%,-21.3,-20.6%,0.8%,-24.6%,?
CC1CN(CCCCSc2ccccc2)CC(C)O1 (stereo unspecified),.,8.8,2.0%,.,.,.
COc1cccc(C2c3cccn3-c3ccccc3N2C=NC(C)(C)C)c1 (stereo unspecified),.,22.5,.,.,.,.
